20 molecules from PubChem BioAssay (NCATS) can be followed below.

Each structure is given as a SMILES string. Inconclusive results are not listed. Active and inactive are the calls of the source. Unless noted, calls follow the shape of the dose curve; as a rule, active = well fitted curve in the direction sought with a large enough effect; inconclusive = small, poorly fitted or top-dose-only effect, or another doubt; inactive = no such curve, though single readings can be large; an effect the other way counts as inactive or inconclusive.

Experiment [1] deals with Zika virus NS2B-NS3 protease (unlinked complex). The experiment is described as follows: Primary screen GU Rhodamine qHTS for Zika virus inhibitors: Unlinked NS2B-NS3 protease assay (AID 1347159). Also: nearly all actives have a fitted effect of over 60% in size. Also: potency is read from the fitted curve at half-maximal effect. As to activity change, negative = inhibition: % is scaled to controls: 0 for no effect and ±100 for the full control effect. An outline of the steps:
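In dose–response format, inhibition of unlinked protease (25 nM) was measured with 1.5 microM bis-peptide Rhodamine110 substrate. Aprotinin served as the intraplate control.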
On the technique in general: In qHTS, concentration-response curves come from the screen itself.

Experiment [2] concerns the target Cytochrome P450 2D6 (Homo sapiens) (UniProt P10635). The experiment is described as follows: Cytochrome P450 family 2 subfamily D member 6 (CYP2D6) small molecule antagonists: luciferase biochemical (cell-free) qHTS assay (AID 1645840; active = well fitted curve in the direction sought with a large enough effect in the repeat runs; an effect the other way counts as inactive or inconclusive; also: nearly all actives have a fitted effect of over 55% in size; also: potency is read from the fitted curve at half-maximal effect). The method, boiled down:
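P450-Glo CYP2D6 system: proluciferin substrate converted by enzyme to luciferin, read by luminescence proportional to activity. Enzyme-substrate mix with compound 10 min at room temperature, then NADPH regeneration 1 h before detection reagent.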

Experiment [3] concerns the target Cytochrome P450 2C9 (Homo sapiens) (UniProt P11712). The experiment is described as follows: Cytochrome P450 family 2 subfamily C member 9 (CYP2C9) small molecule antagonists: luciferase biochemical (cell-free) qHTS assay (AID 1645842; active = well fitted curve in the direction sought with a large enough effect in the repeat runs; an effect the other way counts as inactive or inconclusive; also: nearly all actives have a fitted effect of over 55% in size; also: potency is read from the fitted curve at half-maximal effect; as to activity change, negative = inhibition: % is scaled to controls: 0 for no effect and ±100 for the full control effect). An outline of the steps:
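P450-Glo CYP2C9 system: proluciferin substrate with enzyme in mix containing 0.4% BSA, 10 min at room temperature, then NADPH regeneration solution added and incubated 1 h at 37C. Detection reagent stopped reaction; luminescence read after 20 min as RLU.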

The target in experiment [4] is Catechol O-methyltransferase (Homo sapiens) (UniProt P21964). Description: Confirmatory Screen for Target Class Profiling of Small Molecule Inhibitors of Methyltransferases (AID 1745852; calls by dose curve; as to activity change, negative = inhibition: % is scaled to controls: 0 for no effect and ±100 for the full control effect). Particulars: MTase-Glo luminescence, SAH detection, recombinant enzyme; measured here: COMT max response; stronger effect = lower value.
Sequence of Catechol O-methyltransferase (Homo sapiens) (P21964 whole entry, looked up): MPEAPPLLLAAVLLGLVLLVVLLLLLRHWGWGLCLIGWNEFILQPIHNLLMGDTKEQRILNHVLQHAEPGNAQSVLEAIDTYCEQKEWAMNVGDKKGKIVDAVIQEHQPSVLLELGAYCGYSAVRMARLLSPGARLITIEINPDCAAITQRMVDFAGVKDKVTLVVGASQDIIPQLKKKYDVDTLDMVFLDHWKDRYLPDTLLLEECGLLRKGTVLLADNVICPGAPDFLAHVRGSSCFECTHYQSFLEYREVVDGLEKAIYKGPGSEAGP
For experiment [5], the target named is Guanidinoacetate N-methyltransferase (Homo sapiens) (UniProt Q14353). Described as above. To be noted: activity change, negative = inhibition: at 57.3 µM (top of the series) unless noted.
For experiment [6], the target named is Nicotinamide N-methyltransferase (Homo sapiens) (UniProt P40261). Described as above. Particulars: MTase-Glo luminescence, SAH detection, recombinant enzyme; measured here: NNMT max response; stronger effect = lower value.
Sequence of Nicotinamide N-methyltransferase (Homo sapiens) (P40261 whole entry, looked up): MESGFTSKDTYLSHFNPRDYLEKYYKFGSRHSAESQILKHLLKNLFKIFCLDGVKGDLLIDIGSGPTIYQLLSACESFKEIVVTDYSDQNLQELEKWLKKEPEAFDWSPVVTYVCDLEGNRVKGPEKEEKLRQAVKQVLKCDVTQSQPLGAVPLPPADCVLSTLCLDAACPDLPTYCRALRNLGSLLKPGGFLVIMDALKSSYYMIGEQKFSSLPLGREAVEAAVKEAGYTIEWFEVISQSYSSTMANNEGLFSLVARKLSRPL
Experiment [7] concerns the target Phenylethanolamine N-methyltransferase (Homo sapiens) (UniProt P11086). The description is as above. To be noted: MTase-Glo luminescence, SAH detection, recombinant enzyme; measured here: PNMT max response; stronger effect = lower value.
Experiment [8] concerns CRL-7250. Description: Cytotoxic Profiling of Annotated Libraries Using Quantitative High-Throughput Screening (AID 1296008). Also: nearly all actives have a fitted effect of over 60% in size. Also: potency is read from the fitted curve at half-maximal effect. As to max response: % is scaled to controls: 0 for no effect and ±100 for the full control effect. To be noted: Five cell lines viability, CellTiter-Glo ATP luminescence, 48-72 h; max response: stronger effect = lower value. An outline of the steps:
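Cells exposed to compounds for 48 or 72 hr at 37 degrees Celsius. Viability read as ATP-coupled luminescence with CellTiter-Glo after 10 min at room temperature.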
For orientation: ATP-based viability assays read luminescence as a measure of living cells.

The test system of experiment [9] is HACAT. Description: qHTS assay to identify novel small-molecules to repurpose for Merkel cell carcinoma treatment (AID 1296009). Also: nearly all actives have a fitted effect of over 60% in size. Particulars: MCC and control cell lines, CellTiter-Glo viability, 72 h; at 44.8 µM (top of the series) unless noted. An outline of the steps:
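CellTiter-Glo luminescence after 72 hr compound exposure at 37 degree celsius gave cell viability. Libraries NPC and MIPE were run as 8- and 11-point dose responses; RLUs normalized to DMSO (negative) and no-cell (cytotoxicity) controls.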

Experiment [10] relates to CAOV3. The experiment is described as follows: Primary qHTS to identify gynecologic anti-cancer compounds using libraries of approved drugs and bioactive compounds (AID 1345084). Also: nearly all actives have a fitted effect of over 55% in size. Also: potency is read from the fitted curve at half-maximal effect. To be noted: Gynecologic cancer cell panel viability, ATPlite luminescence, 48 h; series mostly up to 57.5 µM. An outline of the steps: (§1)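 48 h compound exposure at 37 C, 5% CO2; five-point qHTS. ATPlite luminescence readout of cell ATP.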

Experiment [11] deals with PA-1. Described as above. To be noted: Gynecologic cancer cell panel viability, ATPlite luminescence, 48 h; series mostly up to 57.5 µM. The method, boiled down: as §1
Experiment [12] has as its system SKOV3. The experiment is described as above. Particulars: Gynecologic cancer cell panel viability, ATPlite luminescence, 48 h; series mostly up to 57.5 µM. An outline of the steps: as §1
The nature of experiment [13]: Confirmatory screen GU Rhodamine qHTS for Zika virus inhibitors qHTS (AID 1347157). Also: potency is read from the fitted curve at half-maximal effect; nearly all actives have a fitted effect of over 70% in size. The method, boiled down: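 Noncovalent NS2B hydrophilic domain/NS3 protease complex (25 nM final) in 10 mM Tris-HCl pH 8.0, 0.01% Tween 20, preincubated 15 min with compounds (up to 114 microM), then 1.5 microM Rhodamine110 substrate. Fluorescence change over 15 min fitted to 4-parameter Hill.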

Experiment [14] has as its system Zika virus NS2B-NS3 protease (linked construct). The experiment is described as follows: 384 well plate NINDS Rhodamine confirmatory qHTS for Zika virus inhibitors (AID 1347164).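 Also: fluorescence from protease cleavage of Ac-LKRR-rhodamine 110 substrate; potency is read from the fitted curve at half-maximal effect; nearly all actives have a fitted effect of over 65% in size.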 An outline of the steps:
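Enzyme (final 5/30/60 nM) + cpd (DMSO), ~15 min; add Ac-LKRR-Rd 10 microM final; 25 min RT, dark; FI ex 485/em 538; normalized to no-enzyme, no-inhibitor ctrls; aprotinin intraplate ctrl.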

A short description of experiment [15]: Tertiary RLuc qRT-PCR qHTS assay for Zika virus inhibitors (AID 1347169). Also: potency is read from the fitted curve at half-maximal effect; nearly all actives have a fitted effect of over 55% in size. An outline of the steps: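 Vero, 1,000 cells/well, o/n 37 C; cpd pinned in DMSO; ZIKV-RLuc Cambodian, MOI 1-2, 48-72 h 37 C; live-cell RLuc substrate, lum read at 1-1.5 h.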
On the technique in general: Real-time PCR tracks product formation cycle by cycle.

Experiment [16] can be described thus: Primary fluorescence-based thiol-reactive (MSTI) qHTS assay for identification of artifact compounds. (AID 1845221). Also: nearly all actives have a fitted effect of over 65% in size. Also: potency is read from the fitted curve at half-maximal effect. An outline of the steps: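 First, 4 uM MSTI in 2% DMSO/PBS pH 7.4 was dispensed; next, compounds were added; then plates sat 1 h at room temperature without light. Finally, emission at 598 nm was recorded.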
Experiment [17] is described as follows: P-glycoprotein substrates identified in KB-8-5-11 adenocarcinoma cell line, qHTS therapeutic library screen (AID 1346987). Also: nearly all actives have a fitted effect of over 65% in size. Also: potency is read from the fitted curve at half-maximal effect. The method, boiled down: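 In this qHTS, P-gp-rich KB-8-5-11 cells received library compounds across a concentration range. Viability was quantified by luminescence after 72 h at 37 degree C.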

Sequence of Cytochrome P450 2C9 (Homo sapiens) (P11712 whole entry, looked up): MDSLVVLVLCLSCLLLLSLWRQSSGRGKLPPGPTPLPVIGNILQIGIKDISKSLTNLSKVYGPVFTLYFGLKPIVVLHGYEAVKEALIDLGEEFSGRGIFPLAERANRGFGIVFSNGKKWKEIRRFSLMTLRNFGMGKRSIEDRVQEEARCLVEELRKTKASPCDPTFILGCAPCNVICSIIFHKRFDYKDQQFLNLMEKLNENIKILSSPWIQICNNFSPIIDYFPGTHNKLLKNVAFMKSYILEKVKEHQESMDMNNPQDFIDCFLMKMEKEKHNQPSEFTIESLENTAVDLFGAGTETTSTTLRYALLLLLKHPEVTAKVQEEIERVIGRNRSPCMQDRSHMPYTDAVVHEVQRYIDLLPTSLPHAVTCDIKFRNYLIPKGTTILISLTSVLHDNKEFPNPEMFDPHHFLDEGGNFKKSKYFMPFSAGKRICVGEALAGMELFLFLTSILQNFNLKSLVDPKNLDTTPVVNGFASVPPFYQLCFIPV
Sequence of Phenylethanolamine N-methyltransferase (Homo sapiens) (P11086 whole entry, looked up): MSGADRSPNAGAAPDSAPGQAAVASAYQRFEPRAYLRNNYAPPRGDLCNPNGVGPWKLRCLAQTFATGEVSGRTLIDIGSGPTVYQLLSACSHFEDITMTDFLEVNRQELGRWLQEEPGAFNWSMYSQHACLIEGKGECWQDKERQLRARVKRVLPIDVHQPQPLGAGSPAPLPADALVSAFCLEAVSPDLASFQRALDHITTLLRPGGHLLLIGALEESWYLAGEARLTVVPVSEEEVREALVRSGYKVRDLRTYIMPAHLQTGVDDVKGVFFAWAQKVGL
Sequence of Cytochrome P450 2D6 (Homo sapiens) (P10635 whole entry, looked up): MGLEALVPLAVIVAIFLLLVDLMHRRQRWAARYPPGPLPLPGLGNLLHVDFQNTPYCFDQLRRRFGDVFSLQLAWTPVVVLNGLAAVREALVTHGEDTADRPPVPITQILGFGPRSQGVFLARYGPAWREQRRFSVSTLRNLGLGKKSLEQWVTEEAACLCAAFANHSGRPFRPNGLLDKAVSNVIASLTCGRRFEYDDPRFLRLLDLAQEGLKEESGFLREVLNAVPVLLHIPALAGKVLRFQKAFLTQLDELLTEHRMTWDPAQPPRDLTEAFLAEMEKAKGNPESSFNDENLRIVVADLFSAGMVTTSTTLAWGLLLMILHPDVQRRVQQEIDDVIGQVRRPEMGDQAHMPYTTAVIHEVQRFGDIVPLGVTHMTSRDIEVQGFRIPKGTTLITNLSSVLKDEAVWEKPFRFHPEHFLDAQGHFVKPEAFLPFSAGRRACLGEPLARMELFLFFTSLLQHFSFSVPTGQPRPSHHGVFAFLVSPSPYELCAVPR

Regarding `COc1ccc2c(c1)C[C@H](C(=O)Nc1ccc(-c3cn[nH]c3)cc1OCCN(C)C)CO2`, the Potency entry in experiment [1], in experiment [10], in [11] and in [12] was “inactive” in each case. Also, the Potency in experiment [2] is 9.52 µM (active); in experiment [3], 4.25 µM (active); in [8], 20.6 µM (active). Further, the activity in experiment [4] was -2.58%; in experiment [6], -0.41%; in experiment [7] it was 0.522%. Moreover, the activity change, negative = inhibition in [5] is -2.48% [at 9.47 µM]. Besides, the outcome in [9] is “inactive”.
Turning to `CN(Cc1ccc(C(=O)O)cc1)c1ccc(OCc2c(-c3c(Cl)cccc3Cl)noc2C2CC2)nc1C(F)(F)F`, the Potency in experiment [13] is 2.21 µM (active); in experiment [1] it was 2 µM (active); in experiment [14] it was 6.31 µM (active); in experiment [15], 13.1 µM (active); in [3] it was 10.7 µM (active). The activity in experiment [4] is -2.57%; in [6], -0.741%; in experiment [7], 0.284%. Besides, the activity change, negative = inhibition in experiment [5] was -2.02%. Also, the Potency result in experiment [16], in experiment [11] and in [12] was “inactive” throughout. Moreover, the outcome in [8] is “inactive”.
Consider `C[C@@H](c1nc(-c2ccc(C#N)cc2)cs1)[C@](O)(Cn1cncn1)c1cc(F)ccc1F`, for which the Potency result in experiment [1], in experiment [16], in experiment [10] and in experiment [11] was “inactive” each time. Further, in [3], the Potency is 6.01 µM (active). Further, in experiment [8], the max response was -34.3% (inactive). The outcome in experiment [9] is “inactive”.
For the molecule `CCCCOc1ccc(-c2cncc(C(=O)NCc3cccnc3N3CCOCC3)c2)cc1Cl`, the Potency result in experiment [1], in experiment [16], in [10], in experiment [11] and in [12] was “inactive” each time. Further, the Potency in experiment [2] is 12 µM (active); in experiment [3], 3.01 µM (active). Besides, in [8], the max response was -9.28% (inactive).
As for `Cc1ccc(CCCO)c(NCc2ccc3nc(NCCCN4CCOCC4)n(Cc4nc(C)ccc4O)c3c2)c1`, in [1], the Potency entry is “inactive”. In experiment [8], the Potency was 23.1 µM (active).
For the molecule `O=S(=O)(c1cccc2ccccc12)n1ccc2ccc(N3CCN4CCCC4C3)cc21` (stereo unspecified), the Potency in experiment [17] was 20.6 µM (active); in [2] it was 2.68 µM (active); in experiment [3], 12 µM (active). The max response in [8] is -10.4% (inactive). For the same molecule, the Potency entry in [10] and in [12] was “inactive” each time.
As to `CNc1ccc([N+](=O)[O-])cc1-n1cnc(-c2ccc(C(F)(F)F)cc2)c1`, the Potency result in experiment [1], in experiment [10], in experiment [11] and in experiment [12] was “inactive” throughout. The Potency in experiment [2] is 0.756 µM (active); in experiment [3], 3.01 µM (active). Besides, the max response in experiment [8] was 1.42% (inactive).
For the molecule `CC(=O)c1c(OCCN2CCCCC2)c(OCCC(C)c2ccc(F)cc2)c2oc(C)nc2c1C` (stereo unspecified), the Potency was 20.6 µM (active) in experiment [17], 0.477 µM (active) in [2] and 19 µM (active) in [3]. For the same molecule, the Potency result in [1] and in experiment [16] was “inactive” in each case. In addition, the max response in [8] was -7.29% (inactive). For the same molecule, the outcome in experiment [9] is “inactive”.
Take `Cc1ccccc1C(=O)Nc1ccc(C(=O)N2CCC[C@@H](O)c3cc(Cl)ccc32)c(C)c1`: the Potency result in experiment [1], in experiment [16], in [10] and in experiment [11] was “inactive” in each case. Besides, the Potency in experiment [3] is 12 µM (active). In addition, in experiment [8], the max response was -3.25% (inactive).
For the molecule `CCN(CC)c1ccc(C(=C2C=CC(=[N+](CC)CC)C=C2)c2cc(S(=O)(=O)O)ccc2S(=O)(=O)[O-])cc1`, the Potency in experiment [2] was 15.5 µM (active); in [3] it was 13.8 µM (active); in experiment [8], 5.31 µM (active); in experiment [10] it was 28.2 µM (active); in experiment [11], 3.55 µM (active).
Take `OCC(CO)(CO)NCC(O)Cn1c2ccc(Cl)cc2c2cc(Cl)ccc21` (stereo unspecified): the Potency entry in experiment [17], in experiment [16], in experiment [10] and in experiment [11] was “inactive” each time. For the same molecule, in [8], the max response is -2.15% (inactive).
`COCCOCCOc1ccc(C2=N[C@@](C)(C(=O)O)CS2)c(O)c1`: the Potency in experiment [16] is 0.377 µM (active). Besides, the max response in experiment [8] was -74.5% (inactive). Also, the Potency entry in [10] is “inactive”.
Consider `C/C=C(/COC(=O)/C(C)=C/C)C(=O)OC/C=C/c1ccc(OC)cc1`, for which the Potency entry in experiment [1], in [16] and in experiment [12] was “inactive” each time. Also, in [8], the max response was -7.59% (inactive). For the same molecule, the outcome in experiment [9] is “inactive”.
Take `CN(C)CCCNc1nc(CN2CCN(C(c3ccc(Cl)cc3)c3ccc(Cl)cc3)CC2)nc2ccccc12`: the Potency result in [1], in [3], in [16], in [10] and in experiment [11] was “inactive” in each case. Besides, the activity in experiment [4] is 2.87%; in experiment [6], -46.9%; in experiment [7], -0.0137%. Also, the activity change, negative = inhibition in [5] came to 0%. Besides, in experiment [8], the max response was 1.9% (inactive).
As for `CNC(=O)c1cccc2cc(Oc3ccnc4cc(OCC5(N)CC5)c(OC)cc34)ccc12`, the Potency entry in experiment [1], in [2] and in [10] was “inactive” each time. The values for the Potency in [3] and in [8] were 7.56 µM (active) and 4.61 µM (active), respectively. In addition, in experiment [9], the outcome was “inactive”.
In the case of `N#CCC(C1CCCC1)n1cc(-c2ncnc3[nH]ccc23)cn1` (stereo unspecified), the Potency result in [1], in [2], in experiment [10], in experiment [11] and in experiment [12] was “inactive” each time. For the same molecule, the Potency in experiment [3] is 15.1 µM (active). Also, in experiment [8], the max response is -27.8% (inactive). In addition, the outcome in experiment [9] was “inactive”.
`CC1CCC2C(C)(C)C(O)CCC2(C)C12Cc1c(O)cc3c(c1O2)CN(C(CCCN=C(N)N)C(=O)O)C3=O` (stereo unspecified): the Potency entry in experiment [1], in experiment [16] and in experiment [12] was “inactive” throughout. Further, in experiment [8], the outcome is “inactive”. The outcome in experiment [9] was “inactive [at 17.4 µM]”.
Take `N#Cc1c[nH]c2c(C(=O)N3CCN(CCc4ccc(F)cc4)CC3)cccc12`: the Potency entry in experiment [1], in experiment [16], in experiment [10] and in experiment [11] was “inactive” each time. In addition, the figures for the Potency in experiment [2] and in experiment [3] were 15.1 µM (active) and 13.5 µM (active), respectively. Moreover, the outcome in experiment [8] was “inactive”.
Regarding `CC[C@H](CO)Nc1nc(Nc2cccc(-c3ccccn3)c2)c2ncn(C(C)C)c2n1`, the Potency in [17] was 20.6 µM (active); in experiment [3], 0.379 µM (active). Further, the Potency entry in experiment [16] and in experiment [12] was “inactive” in each case. Besides, the max response in experiment [8] was -6.96% (inactive).
`CC/C(=C(\c1ccc(O)cc1)c1ccc(OCCNC)cc1)c1ccccc1`: the outcome in experiment [8] and in experiment [9] was “inactive” each time. Besides, the Potency result in experiment [11] and in experiment [12] was “inactive” each time.
